Results as given in PubChem BioAssay.
For some of these results: Potency and affinity values are given separately. The source made the active and inactive calls. Unless noted, how the calls were made is not given here.

Columns and labels:
[1] = tested on: Hepatitis C virus NS3 helicase; assay: HCV NS3 helicase inhibitors, primary screen, biochemical, fluorescence polarization, LOPAC1280 library (AID 687035; in the data active means inhibition above about 37%); conditions: Purified HCV NS3 helicase, Cy5-dT15 ssDNA binding fluorescence polarization; stronger effect = higher value; concentration not given here
[2] = Cy5 fluorescence quenching or enhancement artefacts, artefact control for HCV NS3 helicase inhibitor project, biochemical, LOPAC1280 (AID 687037); conditions: Cy5-DNA-NS3h complex fluorescence interference counterscreen
[3] = stimulators of nuclear beta-catenin in C2C12, primary screen, imaging, WNT3A-conditioned medium, mouse C2C12, NPC library (AID 1117326; in the data active means nuclear beta-catenin stimulation mostly above about 4.2%, no sharp cut-off; inactive means mostly below about 10%); conditions: stronger effect = higher value
[4] = stimulators of insulin release from INS-1E, primary screen, cell-based, 5 mM glucose, NPC library (AID 1117329;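 active means compound raises insulin release from rat beta cells at 5 mM glucose, no numeric limit stated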); conditions: rat INS-1E insulin secretion, at 10 µM, stronger effect = higher value
[5] = growth inhibition of GSK3B-pretreated HCT116 cells – cell-based, CellTiter-Glo, 0.2 to 20 µM (AID 1117336;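 active means compounds lowering colon cancer cell viability after pretreatment blocking the GSK3B kinase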); conditions: HCT116 viability after GSK3B inhibitor, at 20 µM, stronger effect = higher value
[6] = inhibition of endothelial tube formation, primary screen, imaging, VEGF stimulated, CD31 staining, tube area, NPC library (AID 1117340;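 active means compound that reduces growth-factor-driven endothelial tube area in a mixed cell culture, no cutoff stated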); conditions: VEGF-stimulated ADSC/ECFC co-culture, at 10 µM, stronger effect = higher value
[7] = glucagon-like peptide 1 release enhancers, primary assay, NCI-H716 cell line, NPC library (AID 1117341;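 active means compound raises GLP1 secretion from the human gut endocrine cells, with no numeric limit stated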); conditions: NCI-H716 cells, at 10 µM, stronger effect = higher value
[8] = HCT116 colon cancer cell growth inhibition, primary screen, CellTiter-Glo luminescence, NPC library (AID 1117342;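 active means compounds that lower survival of HCT116 colon cancer cells in the luminescence readout, no numeric limit stated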); conditions: at 20 µM (top of the series)
[9] = CellTiter-Glo luminescent readout of SW480 viability loss, NPC library primary (AID 1117343;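 active means compounds that lower viability of the colon cancer cells in the luminescence readout, with no numeric limit stated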); conditions: CellTiter-Glo luminescence; at 20 µM (top of the series)
[10] = decreased DLD-1 cellular survival, CellTiter-Glo luminescent readout, NPC compound collection, primary HTS (AID 1117346;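 active means compounds that lower survival of DLD-1 colon cancer cells in the luminescence readout, no cutoff given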); conditions: DLD-1 viability, CellTiter-Glo luminescence; at 20 µM (top of the series)
[11] = biological target: 6-phosphogluconate dehydrogenase, decarboxylating (Homo sapiens) (UniProt P52209); assay: 6PGD enzyme inhibitors, primary screen, biochemical, human, recombinant enzyme, NADPH absorbance (AID 1159550;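 active means at least 20% inhibition of 6-phosphogluconate dehydrogenase activity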); conditions: recombinant 6PGD, NADPH absorbance 341 nm; at 10 µM; stronger effect = higher value
Chain of 6-phosphogluconate dehydrogenase, decarboxylating (Homo sapiens) (P52209 whole entry, looked up): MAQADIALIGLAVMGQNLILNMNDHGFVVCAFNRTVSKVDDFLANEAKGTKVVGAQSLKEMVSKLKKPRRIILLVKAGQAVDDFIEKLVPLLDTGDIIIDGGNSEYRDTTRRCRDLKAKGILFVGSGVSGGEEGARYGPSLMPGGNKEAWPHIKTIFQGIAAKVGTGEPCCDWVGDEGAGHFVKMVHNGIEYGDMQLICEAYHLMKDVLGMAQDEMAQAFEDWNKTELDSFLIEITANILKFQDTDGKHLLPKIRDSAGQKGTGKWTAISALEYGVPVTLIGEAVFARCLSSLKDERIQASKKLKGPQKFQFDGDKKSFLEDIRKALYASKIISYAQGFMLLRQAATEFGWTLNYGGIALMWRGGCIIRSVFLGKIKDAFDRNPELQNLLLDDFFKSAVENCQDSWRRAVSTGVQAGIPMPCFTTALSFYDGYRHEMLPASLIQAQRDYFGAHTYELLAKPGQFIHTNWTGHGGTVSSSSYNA

[12] = biological target: Calcium-dependent protein kinase 1 (Plasmodium falciparum (isolate 3D7)) (UniProt P62344); assay: PfCDPK1 kinase inhibitors, biochemical, TCAMS library (AID 1159585; cut-off not given, nearly all actives have IC50 up to about 0.98 µM;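 further: inhibitors leave more ATP so luminescence rises with inhibition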); conditions: recombinant PfCDPK1, Kinase-Glo ATP depletion luminescence
Chain of Calcium-dependent protein kinase 1 (Plasmodium falciparum (isolate 3D7)) (P62344 whole entry, looked up): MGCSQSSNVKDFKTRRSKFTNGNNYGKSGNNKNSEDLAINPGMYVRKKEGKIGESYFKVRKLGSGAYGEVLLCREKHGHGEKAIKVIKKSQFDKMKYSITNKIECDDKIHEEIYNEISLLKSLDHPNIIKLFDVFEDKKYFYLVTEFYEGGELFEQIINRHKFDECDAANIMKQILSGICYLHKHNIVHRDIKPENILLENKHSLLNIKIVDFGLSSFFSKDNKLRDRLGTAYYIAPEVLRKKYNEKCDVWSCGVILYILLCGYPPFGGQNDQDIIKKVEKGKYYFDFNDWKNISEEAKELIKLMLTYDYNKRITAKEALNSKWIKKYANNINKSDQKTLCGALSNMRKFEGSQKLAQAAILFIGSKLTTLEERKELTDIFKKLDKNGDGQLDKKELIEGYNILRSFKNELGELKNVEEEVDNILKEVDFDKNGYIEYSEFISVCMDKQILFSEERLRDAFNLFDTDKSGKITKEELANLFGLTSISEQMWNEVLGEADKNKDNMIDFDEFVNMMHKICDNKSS

[13] = biological target: Plasmodium falciparum protein kinase 6 (PK6, PF3D7_1337100) (UniProt Q8IDW1); assay: PfPK6 kinase inhibitors, biochemical, TCAMS library (AID 1159586); conditions: recombinant PfPK6, Kinase-Glo ATP depletion luminescence
Chain of Plasmodium falciparum protein kinase 6 (PK6, PF3D7_1337100) (Q8IDW1 1-305): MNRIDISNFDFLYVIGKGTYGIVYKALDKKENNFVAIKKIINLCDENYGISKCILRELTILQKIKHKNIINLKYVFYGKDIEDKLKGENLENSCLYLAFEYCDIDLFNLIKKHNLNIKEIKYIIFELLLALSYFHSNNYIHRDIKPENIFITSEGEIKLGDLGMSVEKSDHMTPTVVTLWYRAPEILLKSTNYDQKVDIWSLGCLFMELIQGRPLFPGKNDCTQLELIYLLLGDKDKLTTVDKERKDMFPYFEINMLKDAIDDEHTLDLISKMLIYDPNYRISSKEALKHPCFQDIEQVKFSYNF

[14] = Cy5 fluorescence interference with SSB-bound oligo, artefact control for HCV NS3 helicase inhibitor project, biochemical, NIH Clinical Collection, E. coli SSB (AID 743268)
[15] = tested on: Hepatitis C virus NS3 helicase; assay: HCV NS3 helicase inhibitors, primary screen, biochemical, fluorescence polarization, NIH Clinical Collection (AID 743270); conditions: NS3 helicase binding to Cy5-dT15 DNA, stronger effect = higher value, concentration not given here
[16] = biological target: Single-stranded DNA-binding protein (Escherichia coli (strain K12)) (UniProt P0AGE0); assay: E. coli SSB displacement from DNA, counter-screen for HCV NS3 helicase inhibitor project, biochemical, fluorescence polarization, NIH Clinical Collection (AID 743271; in the data active means inhibition above about 28%); conditions: stronger effect = higher value, concentration not given here
[17] = fluorescence interference in NS3h assay format, artefact control for HCV NS3 helicase inhibitor project, biochemical, NIH Clinical Collection (AID 743272); conditions: fluorescence interference counterscreen, stronger effect = lower value;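 further: HCV NS3 helicase with a Cy5 labelled single stranded DNA probe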
[18] = tested on: Neuropilin-2 / VEGF-C interaction (human); assay: inhibitors of NRP2–VEGF-C binding, biochemical, microplate binding format, z-score (AID 743281); conditions: microplate NRP2/VEGF-C binding assay; stronger effect = lower value

| Structure (SMILES) | inhibition [1] | fluorescence ratio (interference) [2] | nuclear beta-catenin stimulation ([3]; at 10 µM) | nuclear beta-catenin stimulation ([3]; stimulation, at 2 µM) | insulin secretion stimulation [4] | viability decrease [5] | tube area decrease [6] | GLP1 secretion stimulation [7] | inhibition of viability [8] | viability decrease (inhibition) [9] | viability decrease (inhibition) [10] | inhibition [11] | outcome [12] | outcome [13] | fluorescence ratio [14] | inhibition [15] | inhibition [16] | fluorescence ratio [17] | z-score [18] |
| --- | --- | --- | --- | --- | --- | --- | --- | --- | --- | --- | --- | --- | --- | --- | --- | --- | --- | --- | --- |
| Cc1cc(C(C)(C)C)c(O)c(C)c1CC1=NCCN1 | -6% (inactive) | 0.9 (inactive) | 1.6% (inactive) | 2.7% | 2.1% (inactive) | 5.6% (inactive) | -3.7% (inactive) | 4.3% (inactive) | 20.6% (inactive) | -4.2% (inactive) | -0.8% (inactive) | 6.36% (inactive) |  |  |  |  |  |  |  |
| O=C(Nc1cccc(C2=NCCN2)c1)Nc1cccc(C2=NCCN2)c1 |  |  | 1.5% (inactive) | 4.9% | 0.05% (inactive) | 72.2% (active) | -57.4% (inactive) | -1% (inactive) | 70.7% (active) | 52.2% (active) | 60.8% (active) |  | inactive | inactive |  |  |  |  |  |
| CS(=O)(=O)Nc1ccc([N+](=O)[O-])cc1Oc1ccccc1 | -3% (inactive) | 1 (inactive) | 0.4% (inactive) | -0.6% | 0.6% (inactive) | 7.2% (inactive) | 11.6% (inactive) | 0.1% (inactive) | 15% (inactive) | 10.5% (inactive) | 17.8% (inactive) | 11.1% (inactive) |  |  |  |  |  |  |  |
| CN1CCN(C2=Nc3ccccc3Oc3ccc(Cl)cc32)CC1 | -3% (inactive) | 1 (inactive) | 1.4% (inactive) | -0.5% | 0.1% (inactive) | -29.5% (inactive) | 43.3% (active) | 1.6% (inactive) | 30.1% (inactive) | 107% (active) | 85% (active) | -14% (inactive) |  |  | 0.97 (inactive) | 1.19% (inactive) | 2.21% (inactive) | 0.92 (inactive) | -0.0658 (inactive) |
| CN(C)C(=O)Oc1cccc([N+](C)(C)C)c1 | -5% (inactive) | 1 (inactive) | 1% (inactive) | 5.2% | -0.9% (inactive) | 10% (inactive) | -12.9% (active) | 1.3% (inactive) | 2.9% (inactive) | -16.1% (inactive) | -5.8% (inactive) | -2.26% (inactive) |  |  |  |  |  |  |  |
| C[C@](N)(Cc1ccc(O)cc1)C(=O)O | -1% (inactive) | 0.9 (inactive) | -0.2% (inactive) | 4.5% | -0.1% (inactive) | 0.3% (inactive) | -8.2% (inactive) | 1.3% (inactive) | -15.1% (inactive) | 42.1% (inactive) | -1.1% (inactive) | -7.56% (inactive) |  |  |  |  |  |  |  |
| CCN(CC)CCNC(=O)c1cc(S(C)(=O)=O)ccc1OC | -3% (inactive) | 0.9 (inactive) | 1.9% (inactive) | 0.2% | 0.1% (inactive) | -23.6% (inactive) | 12% (inactive) | 0.7% (inactive) | 1.13% (inactive) | 10.9% (inactive) | -4.3% (inactive) | -8.37% (inactive) |  |  |  |  |  |  |  |
| CNC[C@H](O)c1ccc(O)c(O)c1 | -5% (inactive) | 1 (inactive) | 0.3% (inactive) | 0.2% | -2.3% (inactive) | 31.1% (inactive) | -5.3% (inactive) | 2.1% (inactive) | -7.2% (inactive) | 64.8% (active) | 23.9% (inactive) | -1.63% (inactive) |  |  |  |  |  |  |  |
| CCn1cc(C(=O)O)c(=O)c2cc3c(cc21)OCO3 | -1% (inactive) | 1 (inactive) | 0.2% (inactive) | 0.8% | -1.3% (inactive) | -16% (inactive) | 12.1% (inactive) | -1.5% (inactive) | -19.5% (inactive) | 8.3% (inactive) | 7.15% (inactive) | 15.6% (inactive) |  |  |  |  |  |  |  |
| NC(N)=Nc1nc(CSCC/C(N)=N/S(N)(=O)=O)cs1 |  |  | 0.9% (inactive) | -1.4% | 2.8% (inactive) | 6.7% (inactive) | 6.4% (inactive) | 1.4% (inactive) | -8.7% (inactive) | 0.7% (inactive) | -10.3% (inactive) | 5.97% (inactive) |  |  | 0.96 (inactive) | 3.56% (inactive) | 6.83% (inactive) | 0.9 (inactive) | -0.254 (inactive) |
| Cc1ccccc1N1C(=O)c2cc(S(N)(=O)=O)c(Cl)cc2NC1C (stereo unspecified) | 1% (inactive) | 1 (inactive) | -0.4% (inactive) | 1.1% | 1.1% (inactive) | -5.6% (inactive) | -5.3% (inactive) | -1.9% (inactive) | 0.8% (inactive) | -18.3% (inactive) | -5.3% (inactive) | -11.8% (inactive) |  |  |  |  |  |  |  |
| N[C@@H](Cc1ccc(O)c(O)c1)C(=O)O | 1% (inactive) | 1 (inactive) | 1% (inactive) | -0.9% | 2.9% (inactive) | 68.9% (active) | -13.9% (inactive) | 1.9% (inactive) | 49.9% (inactive) | 66.7% (active) | 47.5% (inactive) | 2.07% (inactive) |  |  |  |  |  |  |  |
